# Sampled rows, rich in hits. Any-hit rate of the full collection: about 8%.
# SW480 rereplic – A quantitative high throughput screen for small molecules that induce DNA re-replication in SW480 colon adenocarcinoma cells; 1.8% of 340,000 active; Potency, µM (titrated, usually from 46.1 µM), for inactives: at the highest dose re-replication activation, most hits filed as activators; SW480 DNA re-replication, Hoechst DNA content imaging, 48 h; further: % of control where 0% means no effect; nearly all actives have a fitted effect of over 55% in size
#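 Image-based DNA-content assay: after two days of treatment, nuclei were labelled with the DNA dye Hoechst and imaged, and hits were compounds raising the count of nuclei showing high fluorescence intensity.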
# MCF10A rerep – A quantitative high throughput screen for small molecules that induce DNA re-replication in MCF 10a normal breast cells. 2.9% of 350,000 active. MCF 10A DNA re-replication, Hoechst nuclear intensity, 48 h. AID 624296, 2012. Potency, µM (top dose mostly 46.1 µM), for inactives: top-dose activity, positive = re-replication, usual class: activators; further: % of control where 0% means no effect; nearly all actives have a fitted effect of over 50% in size
# HT1080NT lethal – qHTS for induction of synthetic lethality in tumor cells producing 2HG: qHTS for the HT-1080-NT fibrosarcoma cell line; Potency, µM (highest dose often 46.1 µM), without a hit: at the highest dose activity, negative = less viability, most hits filed as cytotoxic; HT-1080-NT fibrosarcoma viability, CellTiter-Glo ATP luminescence, 48 h; 1.6% of 360,000 active;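 further: NT is the 2HG producing partner of a matched IDH1 knockdown line; 0% = DMSO-treated cells and -100% = media-only wells without cells; nearly all actives have a fitted effect of over 55% in size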
#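 750 cells/well, RPMI + 5% FBS; 2 h settle, compound pin-transfer, 48 h at 37 degrees C. CellTiter-Glo 10 min RT, luminescence. Normalized to DMSO and media-only wells.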
# KB-3-1 tox – qHTS assay for MDR1-selective chemotherapeutics: Primary screen using the parental adenocarcinoma cell KB-3-1. KB-3-1 viability, CellTiter-Glo ATP luminescence, 72 h. Potency, µM (series often up to 46.1 µM), hits mostly cytotoxic. 1.4% of 400,000 active. AID 1347075, 2019; further: on the % scale 0 is the no-effect control and ±100 the full control effect; nearly all actives have a fitted effect of over 60% in size
#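 Here the drug-naive KB-3-1 line serves as comparator for MDR sub-line selectivity; cells received compound titrations, 72 h at 37 °C, then CellTiter-Glo readout.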
# KB-V1 MDR tox – qHTS assay for MDR1-selective chemotherapeutics: Primary screen using the drug-selected MDR subline cells KB-V1; Potency, µM (doses to about 46.1 µM), usual class: cytotoxic; AID 1347076, 2019; 3.4% of 400,000 active; KB-V1 MDR cells viability, CellTiter-Glo, 72 h; further: on the % scale 0 is the no-effect control and ±100 the full control effect; nearly all actives have a fitted effect of over 60% in size
#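 KB-V1 MDR subline cells in DMEM (phenol-red free, 10% FBS) exposed to compounds in qHTS concentration series for 72 h at 37 degrees C. Viability read by CellTiter-Glo luminescence; concentration-effect curves fitted after normalization and correction.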
# HT1080 IDH1KD tx – qHTS for induction of synthetic lethality in tumor cells producing 2HG: qHTS for the HT-1080-IDH1KD cell line | HT-1080 IDH1 knockdown viability, ATP luminescence, 48 h | Potency, µM (doses to about 46.1 µM), without a hit: at the top dose activity, negative = toxicity, most hits filed as cytotoxic | 2% of 360,000 active;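 further: 0% = DMSO wells and -100% = cell-free medium wells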
#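 IDH1KD HT-1080 cells, 750/well, RPMI + 5% FBS; compound pinned after 2 h settling; 48 h, 37 °C; CellTiter-Glo luminescence; % activity normalised to DMSO and no-cell wells; curves fitted, classed by r2 and efficacy.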
# An asterisk follows results filed as active; i = inactive; ? = inconclusive; · = no result shown; ! = not confirmed by another sample. The call rests on the fitted dose curve; in most records, active means well fitted curve in the direction sought with a large enough effect; inconclusive means small, poorly fitted or top-dose-only effect, or another doubt; inactive means no such curve, though single readings can be large; an effect the other way counts as inactive or inconclusive. Potency means the concentration at half of the fitted maximal effect.
SMILES,SW480 rereplic,MCF10A rerep,HT1080NT lethal,KB-3-1 tox,KB-V1 MDR tox,HT1080 IDH1KD tx
Nc1nc(NCC2CCCO2)nc(Nc2ccccc2)c1[N+](=O)[O-] (stereo not given),1%,3%,1%,i,10µM*,-8%
CC(=O)NCCNC(=O)CCCc1nnc2n(C)c(=O)c3sccc3n12,·,·,·,i,?,·
COc1ccc(OCCN2C(=O)c3ccccc3C2=O)cc1,-3%,-1%,15%,i,i,15%
O=C1CC(c2ccc(F)cc2)CC2=C1C=Nc1ccccc1N2 (stereo not given),2%,?,?,?,?,?
CCCN(CC(=O)Nc1ccccc1OC)C(=O)c1ccncc1,5%,-20%,1%,i,i,16%
OCCN(CC(O)Cn1ccc2ccccc21)CC(O)Cn1ccc2ccccc21 (stereo not given),3%,28%,-3%,i,15µM*,-16%
Cc1nn(-c2ccccc2)c(C)c1/C=N/NC(=O)c1cc(-c2ccc(Br)s2)[nH]n1,15µM*,4.1µM*,?,?,?,?
COC(=O)C1C(c2ccccc2)C(C(=O)OCc2ccco2)C1c1ccccc1 (stereo not given),9%,?,7%,?,13µM*,-23%
CC(C)CC(=O)Nc1nc2ccc(S(=O)(=O)N3CCOCC3)cc2s1,18µM*,?,9.2µM*,?,?,18µM*
Cn1c(=O)c2cc(NC(=O)CCc3ccccc3)ccc2n1-c1ccccc1F,·,·,?,?,i,7.3µM*
CC(=O)c1ccc(OCc2cc(C(=O)NCCn3nc(C)cc3C)no2)cc1,1%,2%,-1%,·,·,-2%
CN1C(=O)C(O)(CC(=O)/C=C/c2ccco2)c2cc(Br)ccc21 (stereo not given),?,?,-18%,?,i,-14%
CCc1cccc2c(C(=O)C(NCCCOC)c3ccccc3)c[nH]c12 (stereo not given),19%,?,16µM*,i,i,?
COc1cccc(N2CCN(C(=O)C3CCCN(S(=O)(=O)c4ccc5c(c4)oc(=O)n5C)C3)CC2)c1 (stereo not given),-26%,1%,12%,12µM*!,i,-5%
C/C=C/c1ccc(OCC(=O)N(C)CC(=O)Nc2ccc(F)cc2)c(OC)c1,-6%,-8%,-4%,i,16µM*,-8%
COc1ccc(-c2cc(-c3ccccc3)c(C#N)c(S(C)(=O)=O)n2)cc1,?,?,5%,?,i,6%
COc1cc(-c2cc3nc(NCCN(C)C)ccn3n2)cc(OC)c1OC,·,·,-3%,i,i,-4%
CCCCNC(=O)c1c(N)[nH]c(C(=O)c2ccccc2)c1-c1ccccn1,·,·,-3%,?,21µM*,-2%
O=C(c1ccc2c(c1)N(Cc1ccc(F)cc1)C(=O)c1ccccc1S2(=O)=O)N1CCN(Cc2ccccc2)CC1,·,·,·,i,?,·
CCC(=O)c1ccc(N2CCN(C(=O)c3cccs3)CC2)c(F)c1,?,6.5µM*,-1%,i,i,-1%
O=S(=O)(c1ccc2nc(-c3ccccc3)[nH]c2c1)N1CCN(c2ccc(Cl)cc2)CC1,?,16µM*,-25%,i,?,?
CCNCc1cc(Cl)c(OCc2ccccc2)c(OCC)c1,1%,-10%,16µM*,i,i,?
O=c1c2ccccc2nc(-c2ccccc2)n1Cc1ccco1,-13%,16%,8%,i,12µM*,18%
CC(C)COc1ccc(CC(=O)NO)cc1,·,·,·,i,i,·

# Compound activity (PubChem)
